# Only some compounds are listed: those with a hit (about 7.4% of all), similar ones and a draw of the others.
# Rab9 prom act: qHTS Assay for Rab9 Promoter Activators; Huh7 Rab9 promoter-luciferase reporter, luminescence, 24 h; Potency, µM (doses to about 9.22 µM), most hits filed as activators; 2.8% of 320,000 active; AID 485297, 2010; also: nearly all actives have a fitted effect of over 60% in size
#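 Huh7 cells stably carrying a Rab9 promoter-luciferase reporter, 1500 cells per well in OP-MEM I with 10% FBS, treated with compound 24 hours at 37C. Luciferase activity read by luminescence after 10 minutes with Amplite reagent.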
# NPC1 promoter act: qHTS Assay for NPC1 Promoter Activators. Huh7 NPC1 promoter luciferase reporter, 24 h. Potency, µM (titrated, usually from 9.22 µM), usual class: activators. 2.4% of 320,000 active; also: nearly all actives have a fitted effect of over 60% in size
#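 Luminescence from an NPC1 promoter-driven luciferase reporter in stably transfected Huh7 cells was measured after 24 h compound treatment at 37 °C, followed by 10 min ambient incubation with luciferase detection reagent.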
# SMN2 splice up: qHTS Assay for Enhancers of SMN2 Splice Variant Expression. HEK293 SMN2-luciferase splicing reporter, luminescence, 30-36 h. AID 1458, 2008. 2.8% of 210,000 active. Potency, µM (highest dose often 46.1 µM), actives largely listed as activators; also: nearly all actives have a fitted effect of over 55% in size
#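 HEK293 cells carry an SMN2 […]–luciferase reporter in which exon 7 inclusion puts luciferase in frame. Cells were plated 10-12 h before compound addition, then incubated 30-36 h at 37C. ONE-Glo luminescence was read; sodium butyrate at 4.5 mM final served as control.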
# ELG1 genotox: qHTS screen for small molecules that induce genotoxicity in human embryonic kidney (HEK293T) cells expressing luciferase-tagged ELG1; AID 504466, 2011; Potency, µM (highest dose often 46 µM), most hits filed as activators; 1.3% of 330,000 active; HEK293T ELG1-luciferase reporter, luminescence, 16 h; also: nearly all actives have a fitted effect of over 60% in size
#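 DMSO vehicle served as control against compound-treated ELG1-luciferase HEK293T cells; exposure lasted 16 hr at 37 °C and 5% CO2, followed by ONE-Glo luminescence detection after 30 min.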
# FLuc modulator: qHTS profiling assay for firefly luciferase inhibitor/activator using purifed enzyme and Km concentrations of substrates (counterscreen for miR-21 project). purified FLuc, Km substrates, luminescence inhibition. Luciferin 4-monooxygenase (Photinus pyralis), P08659. Potency, µM (series often up to 57.5 µM), hits mostly inhibitors. 6.9% of 360,000 active. AID 588342, 2011; also: nearly all actives have a fitted effect of over 55% in size
# Target sequence (P08659 whole entry, looked up): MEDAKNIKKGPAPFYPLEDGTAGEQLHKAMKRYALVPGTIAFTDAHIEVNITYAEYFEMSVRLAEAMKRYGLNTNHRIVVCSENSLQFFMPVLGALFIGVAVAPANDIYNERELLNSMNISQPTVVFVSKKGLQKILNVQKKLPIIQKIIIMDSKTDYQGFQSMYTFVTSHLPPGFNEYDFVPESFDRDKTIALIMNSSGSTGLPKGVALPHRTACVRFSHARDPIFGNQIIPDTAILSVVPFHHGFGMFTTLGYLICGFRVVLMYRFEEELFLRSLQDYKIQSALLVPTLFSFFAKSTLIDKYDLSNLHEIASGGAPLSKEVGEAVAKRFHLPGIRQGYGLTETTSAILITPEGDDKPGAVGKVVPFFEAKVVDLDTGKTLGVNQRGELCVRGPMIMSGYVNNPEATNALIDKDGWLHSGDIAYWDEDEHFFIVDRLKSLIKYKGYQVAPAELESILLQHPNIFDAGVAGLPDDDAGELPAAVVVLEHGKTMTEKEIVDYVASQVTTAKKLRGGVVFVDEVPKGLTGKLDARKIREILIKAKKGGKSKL
#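 Biochemical qHTS of compounds, final roughly 60 µM downward over six points, against 10 nM purified firefly luciferase using Km concentrations of substrates (10 uM D-luciferin, 10 uM ATP) in Tris acetate pH 7.5 buffer; luminescence output.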
# Numbers stand for hits; n = inactive; u = inconclusive; x = no result given; [ ] = remark or other dose. Calls follow the shape of the dose curve; as a rule, active = well fitted curve in the direction sought with a large enough effect; inconclusive = small, poorly fitted or top-dose-only effect, or another doubt; inactive = no such curve, though single readings can be large; an effect the other way counts as inactive or inconclusive.
SMILES,Rab9 prom act,NPC1 promoter act,SMN2 splice up,ELG1 genotox,FLuc modulator
O=C(Nc1cccn(Cc2c(F)cccc2Cl)c1=O)NC1CCCCC1,n,n,x,n,13µM
Nc1c(C(=O)NCc2ccc3c(c2)OCO3)nnn1Cc1cccc(F)c1,n,n,x,n,n
Cc1ccc(C)c(N2CCN(S(=O)(=O)c3ccc(C(=O)N(C)C)s3)CC2)c1,x,x,x,x,n
Cc1ccc(C(=O)N/N=C/c2ccc(-c3cccc(Cl)c3)o2)cn1,n,n,x,n,u
CCc1ccc(NC(=O)c2ccccc2Br)cc1,2µM,1.4µM,13µM,n,11µM
O=C(O)/C=C/c1cn(-c2ccccc2)nc1-c1ccc(-c2ccc([N+](=O)[O-])cc2)o1,n,n,x,n,9.53µM
Cc1c(Cl)cccc1NC(=O)c1ccc2c(c1)CCCN2S(C)(=O)=O,x,x,n,x,n
Cc1ccccc1CN1C[C@@H]2C[C@@H](c3cnc(N4CCOCC4)s3)N3CCC[C@@]23C1=O,n,n,16µM,n,n
CCOc1ccccc1OCCCCOc1ccccc1F,n,n,n,n,n
O=C(O)CC[P+](c1ccccc1)(c1ccccc1)c1ccccc1,x,x,n[9.22 µM],x,x
COc1ccc(C(=O)/C=C/c2cn(CN3CCN(C)CC3)c3ccccc23)cc1,n,n,n,u,6.01µM
Cc1ccc(OCC(=O)Nc2cc(NC(=O)COc3ccc(C)c(C)c3)cc(C(=O)O)c2)cc1C,n,n,x,n,u
O=C(Nc1cccnc1)c1ccc(-c2cc(Cl)ccc2Cl)o1,n,n,n,n,17µM
COC(=O)c1sc(-c2ccc(C(C)(C)C)cc2)cc1NC(=O)CCC(=O)O,n,n,x,u,1.5µM
COc1ccccc1C(=O)NC(=S)Nc1cccnc1Cl,1µM,1.1µM,x,0.82µM,2.4µM
CC(C)N=C=NC(C)C,x,x,n,x,x
Cc1ccc(-n2c(C)nn(CCOc3ccccc3)c2=O)cc1,3.2µM,u,11µM,u,u
CCOc1ccc2nc(N3CCC(C(=O)N4CCN(C5CCCCC5)CC4)CC3)sc2c1,n,n,n,n,n
CCOC(=O)c1ccc(NC(=O)c2ccccc2C)cc1,u,u,u,n,u
Cc1ccc(-n2c3c(c(=O)[nH]c2=O)C(NC(=O)c2ccccc2F)(C(F)(F)F)C(=O)N3)cc1C (configuration not stated),x,x,n,x,n
C(/CCc1ccccc1)=N\Nc1nc2ccccc2[nH]1,n,n,n,u,2.13µM
C[C@@]12CC[C@@H]3[C@H](CCC4=CC(=O)CC[C@]43C)[C@@H]1CC[C@@H]2C(=O)Cn1cnc2c(=S)nc[nH]c21,x,x,n[9.22 µM],x,x
Cc1nn(CCCC(=O)Nc2ccccc2C(F)(F)F)c(=O)c2c1sc1ccccc12,x,x,x,x,n
N/C(=N\OC(=O)CCCc1ccccc1)c1ccccc1,n,n,x,u,4.8µM
Cc1ccc(/C=N/NC(=O)Cc2cccs2)o1,n,n,n,n,n
SMILES,Rab9 prom act,NPC1 promoter act,SMN2 splice up,ELG1 genotox,FLuc modulator
CCOC(=O)c1cccc(NC(=O)CCn2c(-c3ccc(F)cc3)cc(C(=O)OCC)c2C)c1,x,x,x,x,n
CC/C(=N\Nc1ccc([N+](=O)[O-])cc1[N+](=O)[O-])c1ccc(O)cc1,n,n,x,n,n
C(=N\Nc1ncnc2ccccc12)/c1ccccc1,2.8µM,n,16µM,u,3µM
Cc1nnc(SCC(=O)Nc2cccnc2Cl)s1,n,n,x,n,n
Clc1ccc(-c2cnc3ccccc3n2)cc1,4µM,3.2µM,13µM,u,4.8µM
Cc1cccc(C(=O)N2CCc3cc(CNS(=O)(=O)c4ccc(Cl)s4)ccc32)c1,x,x,x,x,n
CCN(CC)C(=O)Oc1ccc2ccccc2c1Br,u,u,u,n,19µM
COc1ccccc1NC(=S)NNC(=O)c1ccccc1Br,u,n,5µM,n,u
COc1ccccc1C1C(C(=O)Nc2ccccc2)=C(C)Nc2nc(-c3ccccc3)nn21 (configuration not stated),x,x,n,x,n
Cc1ccc(NC(=O)CC(=O)c2ccccc2)cc1C,3.98µM,u,x,u,15.1µM
